For 34 compounds, outcome and AC50 results are on record in PubChem BioAssay (EPA / NIEHS).

Structures are written as SMILES. “And” between values parts separate entries of the source, which are not always exact repeats. Equal values may be shown once. More than one record can exist for a structure, and the calls need not agree. The source made the active and inactive calls. The calls were made as follows: active = hit-call score of the fitted dose curve at least 0.9, where 1 is the maximum; inactive = score below 0.9.

A short description of this assay: ATG_CRE_CIS: Attagene CIS-FACTORIAL HepG2 Assay for human cAMP Responsive Element (CRE) binding protein 3 (AID 2282926). The conditions noted are these: HepG2 CRE cis-reporter, Attagene multiplexed mRNA; actives raise or lower the signal. How it is done: ATG_CIS is a cell-based, multiplexed-readout assay that uses HepG2, a human liver cell line, with measurements taken at 24 hours after chemical dosing in a 24-well plate.ATG_CRE_CIS is one of 52 assay component(s) measured or calculated from the ATG_CIS assay. It is designed to make measurements of mRNA induction, a form of inducible reporter, as detected with fluorescence intensity signals by Reverse transcription polymerase chain reaction (RT-PCR) and Capillary electrophoresis technology.Data from the assay component ATG_CRE_CIS was analyzed into 1 assay endpoint. This assay endpoint, ATG_CRE_CIS, was analyzed with bidirectional fitting relative to DMSO as the negative control and baseline of activity. Using a type of inducible reporter, measures of mRNA for gain or loss-of-signal activity can be used to understand the reporter gene at the transcription factor-level as they relate to the gene CREB3. Furthermore, this assay endpoint can be referred to as a primary readout, because this assay has produced multiple assay endpoints where this one serves a reporter gene function. To generalize the intended target to other relatable targets, this assay endpoint is annotated to the dna binding intended target family, where the subfamily is basic leucine zipper.
Human liver HepG2 cells are transiently transfected with multiple reporter transcription units (MRTUs) in 6-well plates using FuGene 6 reagent (Roche; 3 ml FuGene/1 mg DNA). The MRTU constructs are regulated by a cis-regulating element (promoter). […] A major difference between the CIS and TRANS system is that in CIS activities of endogenous TFs are measured, whereas the TRANS assay evaluates changes in activities of exogenous, chimeric NR-Gal4 proteins. […] At the end of 24 hour incubation, total RNA was isolated using TriZol reagent (Invitrogen). The isolated RNA is then reverse-transcribed using oligo(dT) primer and Mo-MLV reverse transcriptase (Invitrogen) with DNAse I (Ambion) treatment for 30 min. The one-tenth of the produced cDNA was amplified by PCR using Taq DNA polymerase (Invitrogen) and two reporter sequence-specific primers. The PCR products were fluorescently labeled by primer extension with 6-arboxyfluorescein (6-FAM) 5'-labeled reporter sequence-specific primer (2 min at 95 C, 20 s at 68 C and 10 min at 72 C) and these products were digested with 5U of HpaI (New England Biolabs) for 2h at 37 C. The fragments were purified using Qiaquick PCR columns (Qiagen), analyzed on an ABI 3130xL genetic analyzer (Applied Biosystems) with peak positions identified by using a set of X-rhodamine (ROX)-labeled MapMarker1000 molecular weight standards (BioVentures). The raw capillary electrophoresis data was processed using Attagraph software (Attagene).
Regarding `CC#Cc1cc(C)nc(Nc2ccccc2)n1`, the result was inactive. The same measure, in the same setting: in the case of `Clc1ccc(C(Cl)(Cl)Cl)cc1` it was “inactive”; in that of `CN(C)CCO`, “inactive”. `C1CC2OC2CC1C1CO1` (stereo not given): the compound was called inactive. For the compound `COS(=O)(=O)OC`, the compound was classed as inactive. By AC50 is commonly meant the concentration giving half of the maximal activity seen. For the compound `ClC(Cl)=C(c1ccc(Cl)cc1)c1ccc(Cl)cc1`, the result was inactive and the AC50 was 167 µM (active). With `Nc1ccc(-c2ccc(N)cc2)cc1`, the outcome was inactive. As for `OCC(O)CO`, the compound was called inactive. On the same count and under the same terms, in the case of `Oc1ccc(Cl)cc1Cl` it was “inactive”; in that of `Cc1ccccc1O`, “inactive”; in that of `Cc1cccc(C)c1N`, “inactive”.

In the case of `Oc1ccc(C(c2ccc(O)cc2)(C(F)(F)F)C(F)(F)F)cc1`, the AC50 is 11.1 µM (active) and 18.5 µM (active); the compound was classed as inactive. In the case of `COc1ccc(O)c(C(C)(C)C)c1`, the AC50 is 100 µM (active). In the case of `CC(C)(c1ccccc1)c1ccc(O)cc1`, the outcome was inactive; the AC50 is 33.4 µM (active) and 38.9 µM (active). Turning to `CCC(C)(c1ccc(O)cc1)c1ccc(O)cc1`, the result was inactive and the AC50 was 53.2 µM (active). `O=C(O)C(F)(F)C(F)(F)C(F)(F)C(F)(F)C(F)(F)F`: the call was inactive.

`CCCCCCCCCc1ccc(O)cc1`: the outcome was inactive. Turning to `Cc1cc(-c2ccc(N)c(C)c2)ccc1N`, the result was inactive.

Regarding `O=C(O)C(F)(F)C(F)(F)C(F)(F)C(F)(F)C(F)(F)C(F)(F)C(F)(F)C(F)(F)C(F)(F)F`, the AC50 was 62.2 µM (active) and the compound was called inactive. `CC(C)C(=O)OCC(C)(C)C(OC(=O)C(C)C)C(C)C` (stereo not given): the compound was called inactive. The same measure, in the same setting: in the case of `C[C@]12CCC(=O)C=C1CC[C@@H]1[C@@H]2CC[C@]2(C)C(=O)CC[C@@H]12` it was “inactive”; in that of `Sc1ccccc1`, “inactive”. `Nn1cnnc1`: the result was inactive.

Turning to `CCC(C)c1cc([N+](=O)[O-])cc([N+](=O)[O-])c1O` (stereo not given), the AC50 was 14 µM (active).

As to `CC1=C2C[C@H]3[C@@H](CC=C4C[C@@H](O)CC[C@@]43C)[C@@H]2CC[C@]12O[C@@H]1C[C@H](C)CN[C@H]1[C@H]2C`, the call was inactive. Consider `CCOC(=O)C(O)(c1ccc(Cl)cc1)c1ccc(Cl)cc1`, for which the call was inactive. Still for that read-out and setting: in the case of `N#Cc1ccc(N(CC(N)=O)CC(F)(F)F)cc1C(F)(F)F` it was “inactive”. In the case of `Cc1ccccc1[N+](=O)[O-]`, the result was inactive.

In the case of `CCCCCCCCCC[N+](C)(C)CCCCCCCCCC`, the result was inactive.

Regarding `CC(C)(O)C(=O)Nc1ccc([N+](=O)[O-])c(C(F)(F)F)c1`, the compound was classed as inactive and the AC50 was 51 µM (active). As to `Cc1cc(O)ccc1Cl`, the compound was called inactive. With `O=C(N[C@H]1CN2CCC1CC2)c1cc2ccoc2cn1`, the compound was called inactive.

Turning to `Cc1cccc([N+](=O)[O-])c1`, the compound was called inactive. As to `C=CC(N)=O`, the compound was classed as inactive.
